This note sets out measurements from PubChem BioAssay (NCATS).

Results filed as inconclusive are left out. Active and inactive are the calls of the source. Calls come from the whole dose curve; as a rule, active = well fitted curve in the direction sought with a large enough effect; inconclusive = small, poorly fitted or top-dose-only effect, or another doubt; inactive = no such curve, though single readings can be large; an effect the other way counts as inactive or inconclusive.

Protein phosphatase 1D (Homo sapiens), sequence (O15297 whole entry, looked up): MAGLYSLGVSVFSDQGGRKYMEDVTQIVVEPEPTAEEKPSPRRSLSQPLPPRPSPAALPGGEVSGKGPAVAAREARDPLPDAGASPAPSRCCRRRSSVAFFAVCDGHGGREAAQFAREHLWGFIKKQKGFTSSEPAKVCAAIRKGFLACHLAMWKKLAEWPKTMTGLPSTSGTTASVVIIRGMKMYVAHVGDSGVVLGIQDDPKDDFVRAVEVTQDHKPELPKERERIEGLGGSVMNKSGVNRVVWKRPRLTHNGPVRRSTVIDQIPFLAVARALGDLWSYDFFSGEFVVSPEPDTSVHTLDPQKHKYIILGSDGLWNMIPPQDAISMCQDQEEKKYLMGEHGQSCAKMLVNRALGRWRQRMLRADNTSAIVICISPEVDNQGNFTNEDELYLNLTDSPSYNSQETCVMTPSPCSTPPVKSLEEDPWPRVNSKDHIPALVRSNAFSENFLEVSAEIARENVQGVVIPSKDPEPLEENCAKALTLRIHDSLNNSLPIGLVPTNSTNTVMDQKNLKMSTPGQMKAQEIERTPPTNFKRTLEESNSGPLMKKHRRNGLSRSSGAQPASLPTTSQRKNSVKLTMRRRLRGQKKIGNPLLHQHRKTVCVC

In one assay the target is Protein phosphatase 1D (Homo sapiens) (UniProt O15297). Description: Rhodamine-PBP qHTS Assay for Modulators of WT P53-Induced Phosphatase 1 (WIP1) (AID 1347425). The note with it: recombinant WIP1, Rhodamine-PBP phosphate fluorescence, real-time; series mostly up to 57.5 µM. The method in brief:
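The read-out is the change in Rhodamine-PBP fluorescence (f1 - f0, ex 525/em 598 nm) as Pi is released, read each minute for 11 min. Final reaction: 5 nM WIP1, 10 uM phosphopeptide VEPPL-pS-QETFS, 10 uM Rh-PBP, 50 mM Tris-HCl pH 7.5, 30 mM MgCl2. Compound was preincubated with enzyme for 1 hour at room temperature.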
For `CCOC(=O)OCC/C(SC(=O)OCC)=C(\C)N(C=O)Cc1cnc(C)nc1N`, the outcome was inactive. Still for that read-out and setting: under `CCCCCCCCCCCCCCCC[N+](C)(C)Cc1ccccc1` stands “inactive”; under `COC(=O)[C@H]1[C@H]2C[C@@H]3c4[nH]c5cc(OC)ccc5c4CCN3C[C@H]2C[C@@H](OC(=O)/C=C/c2ccc(O)c(OC)c2)[C@@H]1OC`, “inactive”; under `CCc1cccc2c(CCO)c[nH]c12`, “inactive”. As for `CC(=O)N(CC(=O)N(C)C)c1ccccc1`, the outcome was inactive.

Test system in the next assay: not listed separately
Description: Primary qHTS for inhibitors of La Crosse Virus (LACV) - induced cell death in SH-SY5Y cells (AID 1508616).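 Note: top concentration of the series differs between compounds; higher means more rescue of cells from virus-induced death.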 The note with it: SH-SY5Y LACV cytopathicity rescue, ATP luminescence, 6 d; series mostly up to 4.29 µM. Summed up: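 Protection against LACV-induced cell death is scored in SH-SY5Y cells exposed to compounds and virus (0.01 MOI) for 6 days. Data normalized to virus-infected DMSO wells and virus-free DMSO wells.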
(In qHTS, concentration-response curves come from the screen itself.)
In the case of `Oc1cccc2[nH]ccc12`, the call was inactive. The same measure, in the same setting: as for `CC(=O)Nc1ccc(S(=O)(=O)Nc2cc(C)on2)cc1`, the entry is “inactive”; as for `CCOC(=O)OCC/C(SC(=O)OCC)=C(\C)N(C=O)Cc1cnc(C)nc1N`, “inactive”. On the same count and under the same terms, as for `CCC(=O)O[C@]1(C(=O)COC)[C@@H](C)C[C@H]2[C@@H]3CCC4=CC(=O)C=C[C@]4(C)C3(F)[C@@H](O)C[C@@]21C` (some centres not stated), the entry is “inactive”; as for `CCCCCCCCCCCCCCCC[N+](C)(C)Cc1ccccc1`, “inactive”; as for `OCCOCCN1CCN(C(c2ccccc2)c2ccc(Cl)cc2)CC1` (configuration not stated), “inactive”. Same read-out and setting: as for `CCOC(=O)O[C@]1(C(=O)OCCl)CC[C@H]2[C@@H]3CCC4=CC(=O)C=C[C@]4(C)[C@H]3[C@@H](O)C[C@@]21C`, the entry is “inactive”. For `CN(C(=O)C(Cl)Cl)c1ccc(OC(=O)c2ccco2)cc1`, the outcome was inactive. Same read-out and setting: as for `CCCCCOc1ccc(C2SC(=O)NC2=O)cc1OCC` (configuration not stated), the entry is “inactive”; as for `COc1ccc(OC(=O)N(CC(=O)O)Cc2ccc(OCCc3nc(-c4ccccc4)oc3C)cc2)cc1`, “inactive”; as for `C#CC(C)(CC)OC(=O)c1ccccc1C(=O)O` (configuration not stated), “inactive”.

Turning to `Cc1cc(O)c2c(O)c3c(O)cccc3cc2c1`, the result was inactive. Regarding `COC(=O)[C@H]1[C@H]2C[C@@H]3c4[nH]c5cc(OC)ccc5c4CCN3C[C@H]2C[C@@H](OC(=O)/C=C/c2ccc(O)c(OC)c2)[C@@H]1OC`, the molecule was classed as inactive.

With `CCc1cccc2c(CCO)c[nH]c12`, the outcome was inactive.

For the molecule `COc1ccc2cc(C=O)ccc2c1`, the call was inactive. Same read-out and setting: as for `CN1CCN(N)CC1`, the entry is “inactive”; as for `CC(COc1ccccc1)NN` (configuration not stated), “inactive”.

Regarding `Cc1ccc(CCn2c3c(c4cc(Cl)ccc42)CN(C)CC3)cn1`, the molecule was classed as inactive. Consider `C1N2CN3CN1CN(C2)C3`, for which the outcome was inactive. For the molecule `O=C(O)[C@@H](O)[C@H](O)[C@H](O)[C@@H](O)C(=O)O`, the result was inactive. Turning to `CSc1ccc(/C=C2/C(C)=C(CC(=O)O)c3cc(F)ccc32)cc1`, the outcome was inactive. `COc1ccccc1OCC1CNC(=O)O1` (configuration not stated): the molecule was called inactive. Still for that read-out and setting: under `OCc1c[nH]c2ccccc12` stands “inactive”. Still for that read-out and setting: under `CCCCCCCC(=O)[O-].CCCCCCCC(=O)[O-].[Zn+2]` stands “inactive”; under `CC(=O)N(CC(=O)N(C)C)c1ccccc1`, “inactive”.

For the molecule `CCCCCCn1c(=O)c2c(ncn2C)n(C)c1=O`, the result was inactive. With `O=C(CCOCCOCCOCCOCCC(=O)Nc1c(I)cc(I)c(C(=O)O)c1I)Nc1c(I)cc(I)c(C(=O)O)c1I`, the call was inactive. As for `O=C(OCCN1CCOCC1)c1cccnc1Nc1cccc(C(F)(F)F)c1`, the result was inactive.

With `O=C(O)Cc1ccc(OCCNC[C@H](O)c2ccccc2)cc1`, the outcome was inactive. The same measure, in the same setting: as for `CN1C(=O)CC(C)(c2ccccc2)C1=O` (configuration not stated), the entry is “inactive”. `C[N+](C)(CCOc1ccccc1)Cc1cccs1`: the outcome was inactive. With `O=C(O)c1ccccc1Nc1cc(Cl)ccc1C(=O)O`, the outcome was inactive.
